The results in this text go back to ChEMBL document CHEMBL3433997, “St. Jude Leishmania screening dataset” (2016).

Holding throughout (assay type): functional
Assay [1] deals with Solute carrier family 2, facilitated glucose transporter member 1 (Homo sapiens) (UniProt P11166). In words: ST_JUDE_LEISH: Cytotoxicity at 2uM final concentration against transgenic Leishmania Mexicana promastigotes LmGLUT1 that are glucose transport deficient and complemented with the human glucose transporter GLUT1. Activity is measured by DNA content using SYBR green in vitro.
Sequence of Solute carrier family 2, facilitated glucose transporter member 1 (Homo sapiens) (P11166 whole entry): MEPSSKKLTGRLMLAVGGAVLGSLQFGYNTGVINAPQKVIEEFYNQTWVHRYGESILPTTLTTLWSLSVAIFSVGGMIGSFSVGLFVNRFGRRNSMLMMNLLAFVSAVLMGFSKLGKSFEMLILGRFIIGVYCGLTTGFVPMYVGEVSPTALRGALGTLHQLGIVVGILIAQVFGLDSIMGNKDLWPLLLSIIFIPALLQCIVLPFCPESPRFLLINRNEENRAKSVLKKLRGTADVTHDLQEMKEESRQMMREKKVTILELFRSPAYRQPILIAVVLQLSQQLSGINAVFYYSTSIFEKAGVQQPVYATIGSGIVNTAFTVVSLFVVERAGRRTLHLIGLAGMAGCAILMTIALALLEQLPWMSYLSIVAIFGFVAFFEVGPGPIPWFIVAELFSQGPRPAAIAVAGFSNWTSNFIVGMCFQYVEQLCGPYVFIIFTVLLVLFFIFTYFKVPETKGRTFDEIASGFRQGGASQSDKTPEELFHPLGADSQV

For assay [2], the target named is Hexose transporter 1 (Plasmodium falciparum) (UniProt O97467). In words: ST_JUDE_LEISH: Cytotoxicity at 2uM final concentration against transgenic Leishmania Mexicana promastigotes LmPfHT that are glucose transport deficient and complemented with the Plasmodium falciparum hexose transporter. Activity is measured by DNA content using SYBR green in vitro.
Assay [3] has as its target Glucose transporter (Leishmania mexicana) (UniProt O61059). In words: ST_JUDE_LEISH: Cytotoxicity at 2uM final concentration against transgenic Leishmania Mexicana promastigotes LmGT2 that are glucose transport deficient and complemented with the L. Mexicana glucose transporter 2. Activity is measured by DNA content using SYBR green in vitro.

By inhibition is commonly meant the change of the read-out against control, counted positive when it falls. Consider `COc1ccc2nccc([C@@H](O)CN3CCC(NC(=O)/C=C/c4cc([N+](=O)[O-])ccc4OC)CC3)c2c1`, for which the inhibition was 1.12% in assay [1], 0.92% in assay [2] and 0.53% in assay [3].
Turning to `Oc1c(C(Nc2ccccn2)c2ccco2)cc(Cl)c2cccnc12` (stereo not drawn), the inhibition in assay [1] was 0.55%; in assay [2], 1.24%; in assay [3] it was -1.1%.
With `N#Cc1ccc(C(=O)Nc2cc(-c3cccc(O)c3)cc3[nH]ncc23)cc1`, the inhibition in assay [1] amounted to 2.57%; in assay [2] it was 2.33%; in assay [3], 0.89%.
Turning to `CCOC(=O)CN(c1ccc(Br)cc1OCCOc1cc(Br)ccc1N(CC(=O)OCC)C(C)C(=O)OCC)C(C)C(=O)OCC` (stereo not drawn), the inhibition in assay [1] was 1.16%; in assay [2], -0.2%; in assay [3], 1.37%.
In the case of `CCOc1cc(Br)c(C(C)NC(=O)c2ccccc2)cc1OCC` (stereo not drawn), the figures for the inhibition in assay [1], in assay [2] and in assay [3] were 1.08%, 0.92% and 1.97%, respectively.
`COc1cc(COc2c(C)nc(N)nc2N)cc(OC)c1OC`: the figures for the inhibition in assay [1], in assay [2] and in assay [3] were 5.98%, 4.54% and 4.97%, respectively.
For the compound `O=C(NC1CC1)c1ccc(N2CCN(Cc3ccc(Cl)cc3)CC2)nc1`, the inhibition in assay [1] was 0.06%; in assay [2], -0.23%; in assay [3] it was -0.4%.
With `O=[N+]([O-])c1cccc(S(=O)(=O)N2CCN(CC(O)COc3ccc(-c4ccccc4)cc3)CC2)c1` (stereo not drawn), the inhibition was found to be 1.04% in assay [1], 1.75% in assay [2] and 4.46% in assay [3].
As for `Clc1cc(Cl)c2c(c1)C(NCCCNc1nc3ccccc3[nH]1)CCO2` (stereo not drawn), the inhibition was 18.5% in assay [1], 43.3% in assay [2] and 28.1% in assay [3].
Regarding `CC(C)C[C@@H](/C=N/N1CCOC1=O)NC(=O)[C@H](CC(C)C)NC(=O)c1ccc(F)cc1`, the inhibition in assay [1] turned out to be 7.39%; in assay [2], 11.5%; in assay [3] it was 6.1%.
On to `CCc1sc(N2CCC(C)CC2)nc1C(=O)Nc1ccc(F)cc1C(F)(F)F`, for which the inhibition in assay [1] amounted to 2.29%; in assay [2], 3.34%; in assay [3], 0.26%.
Regarding `CC(=O)c1ccccc1C(=O)N1CCOc2ccc(C(O)C(c3ccccc3)c3ccccc3)cc2C1` (stereo not drawn), the values for the inhibition in assay [1], in assay [2] and in assay [3] were 0.04%, -1.21% and -1.21%, respectively.
In the case of `O=c1cc(NCCCCNCc2ccc(Br)c(Br)c2)[nH]c2ccccc12`, the results for the inhibition in assay [1], in assay [2] and in assay [3] were 0.91%, 0.5% and -4.13%, respectively.
In the case of `C[C@H]1CN(Cc2cccc(-c3cc(CNC(=O)c4cccc(C(=O)c5ccc(Cl)c(Cl)c5)c4)ccc3F)c2)CCN1`, the figures for the inhibition in assay [1], in assay [2] and in assay [3] were 1.24%, 2.34% and 1.43%, respectively.
Consider `N=C(N)NCCCCN(Cc1ccccc1)c1ccccc1`, for which the inhibition in assay [1] worked out at 3.52%; in assay [2], 3.53%; in assay [3], 3.86%.
Take `COC(=O)c1ccc(NC(=O)Nc2cccc(CCNCc3ccccc3)c2)cc1`: the inhibition is -0.06% in assay [1], -0.8% in assay [2] and -1.41% in assay [3].
On to `Cc1c(C)c2c(c(C)c1O)CC[C@@](C)(C(=O)N1CCC(CCN3CCC(c4c[nH]c5ccccc45)CC3)CC1)O2`, for which the inhibition stood at 7.87% in assay [1], 7% in assay [2] and 4.66% in assay [3].
Take `c1ccc2ncc(CNCCCCCCCCNCc3cnc4ccccc4c3)cc2c1`: the inhibition in assay [1] is -0.67%; in assay [2], -0.08%; in assay [3], 0.09%.
For `Cc1ccc(-c2nc3ccccc3o2)cc1NCc1cc(Cc2ccccc2)ccc1O` the same measures were -0.71%, -0.23% and -0.6%.
For the compound `CN1CCCN(c2ccnc3cc4c(cc23)N(C(=O)c2ccc(Cl)cc2)CC4)CC1`, the inhibition in assay [1] was found to be 13.4%; in assay [2], 12.5%; in assay [3] it was 16.1%.
For `O=S(=O)(NCCN1CCCC1)c1cccc(-c2ccc(CNCc3ccc(F)cc3)cc2)c1` the same measures were 7.08%, 3.37% and 4.19%.
As to `CN1CCN(c2cc(-c3cccc(C(F)(F)F)c3)nc(-c3ccncc3)n2)CC1`, the inhibition in assay [1] was 2.69%; in assay [2], 4.44%; in assay [3], -2.16%.
For `COc1cccc(C(=O)NCCc2cccc(Cl)c2)c1Oc1ccccc1` the same measures were 1.18%, 2.48% and 1.65%.
For the compound `CCC(=O)c1cc(C(=O)NCCc2cccc(OC)c2)ccc1OC`, the inhibition was 12.4% in assay [1], 11.3% in assay [2] and 11.3% in assay [3].
Turning to `Nc1n[nH]c(-c2ccccc2Nc2ccnc3cc(-c4nccs4)ccc23)n1`, the inhibition in assay [1] is 1.03%; in assay [2], 0.07%; in assay [3], -0.15%.
`O=C(Nc1ccccc1)N(Cc1cccc(-c2ccc(CNCc3ccc4c(c3)OCO4)cc2)c1)C1CCN(Cc2ccccc2)CC1`: the values for the inhibition in assay [1], in assay [2] and in assay [3] were 2.89%, 4.07% and 2.52%, respectively.
Take `c1csc(-c2nc(N3CCCCC3)ncc2-c2ccsc2)n1`: the inhibition stood at 4.57% in assay [1], 4.73% in assay [2] and 2.33% in assay [3].
`O=C(NCCCCCN1CCC(c2ccc(O)cc2)CC1)c1ccc(-c2ccccc2)cc1`: the figures for the inhibition in assay [1], in assay [2] and in assay [3] were 5.44%, 3.34% and 6%, respectively.
As for `Cc1cccc2nc(-c3ccc(-c4ccc(CN5CCN(C6CCN(C)CC6)CC5)cc4)cc3)[nH]c12`, the inhibition in assay [1] was 1.22%; in assay [2], 1.31%; in assay [3], -0.53%.
For `Oc1ccc(-c2nc3c(N4CCN(Cc5ccccc5)CC4)cccc3n2C2CCNCC2)cc1` the same measures were 3.29%, 7.64% and 2.62%.
For `CCN(CCCN1CCCCC1)c1cc(C)nc(Nc2cc(Cl)ccc2C)n1`, the inhibition was 1.18% in assay [1], 1.77% in assay [2] and 1.67% in assay [3].
Take `O=C(Nc1cccc(CN2CCCN(Cc3ccc(O)cc3)CC2)c1)c1cc(F)cc(F)c1`: the inhibition in assay [1] was 3.19%; in assay [2], 1.64%; in assay [3], -5.2%.
Consider `Cc1ccc(Nc2nccc(NCC(O)c3cccc(C(F)(F)F)c3)n2)cc1` (stereo not drawn), for which the inhibition in assay [1] turned out to be 4.66%; in assay [2], 4%; in assay [3] it was 0.81%.
On to `Cc1ccc(O)cc1Nc1ccnc2cc(-c3csc(CNCCN4CCOCC4)n3)ccc12`, for which the inhibition in assay [1] worked out at 1.41%; in assay [2] it was 0.86%; in assay [3], 1.37%.
Regarding `COc1ccc2[nH]c(-c3ccccc3)cc(=NN=Cc3ccncc3)c2c1`, the inhibition in assay [1] came out at 3.48%; in assay [2], 3.17%; in assay [3], 5.54%.
In the case of `CC(C)(CNC(=O)[C@@H]1CCCN(Cc2ccc(Cl)cc2)C1)c1nc(-c2ccc(Cl)c(O)c2)c(-c2ccncc2)[nH]1`, the inhibition in assay [1] is -1.45%; in assay [2], 0.41%; in assay [3], 0.77%.
